GCN5L2 inh: blocks human GCN5L2 histone acetyltransferase; 0.21% of 390,000 active; GCN5L2 HAT assay, ThioGlo1 CoA-SH fluorescence; Q92830; Potency, µM (series often up to 58.9 µM), hits mostly inhibitors
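Enzyme at 20nM final was mixed with library compounds for 15 min at room temperature. Peptide H3(1-25) at 75uM, acetyl-CoA at 70uM and ThioGlo1 at 50uM were then added. Plates were read immediately and after 20 min (Ex340nm/Em540nm).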
HP1b chromo inh: HP1-beta chromodomain-methylated histone interaction inhibition; 0.56% of 390,000 active; P83916; Potency, µM (titrated, usually from 114 µM), hits mostly inhibitors; AlphaScreen HP1-beta / biotin-H3K9me3 peptide binding; further: nearly all actives have a fitted effect of over 70% in size
Target sequence (P83916 whole entry, looked up): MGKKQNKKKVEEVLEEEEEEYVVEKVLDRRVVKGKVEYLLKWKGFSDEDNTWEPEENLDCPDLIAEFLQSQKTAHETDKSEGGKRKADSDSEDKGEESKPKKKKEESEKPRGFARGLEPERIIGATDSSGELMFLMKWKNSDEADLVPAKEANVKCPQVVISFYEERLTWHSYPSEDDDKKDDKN
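AlphaScreen: HP1-beta (50 nM) preformed 30 min with biotin-H3(1-18)K9me3 peptide (50 nM) in PBS pH 7.4, 0.01% Tween-20. Compound added for 30 min at RT, then streptavidin donor/nickel chelate acceptor beads (10 ug/mL) for 30 min.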
PI5P4Ka inh: blocks human PI5P4K alpha kinase activity | P48426 | PI5P4Kalpha enzyme, ADP-Glo luminescence, 60 min; stronger effect = lower value | max response, % | 1.2% of 330,000 active | AID 652105; active means max response of -50% or lower; inconclusive means between -30% and -50%; inactive means -30% or higher; further: value at the top dose of about 77 µM
Target sequence (P48426 whole entry, looked up): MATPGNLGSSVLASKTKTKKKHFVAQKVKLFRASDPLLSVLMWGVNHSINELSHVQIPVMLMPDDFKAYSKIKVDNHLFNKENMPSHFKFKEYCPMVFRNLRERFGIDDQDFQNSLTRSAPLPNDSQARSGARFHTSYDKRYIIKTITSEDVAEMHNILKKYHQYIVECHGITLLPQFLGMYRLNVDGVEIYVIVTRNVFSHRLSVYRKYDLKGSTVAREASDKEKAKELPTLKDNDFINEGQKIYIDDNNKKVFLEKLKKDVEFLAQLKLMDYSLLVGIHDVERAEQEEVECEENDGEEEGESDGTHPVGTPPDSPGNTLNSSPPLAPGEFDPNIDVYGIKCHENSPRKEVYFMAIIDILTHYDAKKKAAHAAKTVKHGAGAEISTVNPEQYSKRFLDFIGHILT
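Quantitative HTS of the MLSMR library against PI5P4Kalpha with substrate. ATP added last at 5 microM final; room temperature, 60 minutes. Remaining ATP depleted, ADP converted and read as luminescence.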
BAZ2B inh: blocks human BAZ2B. Q9UIF8. AlphaScreen BAZ2B-H3K14Ac peptide displacement. Potency, µM (top dose mostly 114 µM), actives largely listed as inhibitors. 4.4% of 360,000 active. AID 504333; further: nearly all actives have a fitted effect of over 60% in size
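BAZ2B (50 nM) with biotin-H3(5-23)K14Ac peptide (50 nM) in PBS pH 7.4, 0.01% Tween-20, preformed 30 min, then compound 30 min at room temperature; top concentration 110uM. AlphaScreen streptavidin donor/nickel chelate acceptor beads (10 ug/mL final), 20 min dark, signal read.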
JMJD2A Tudor inh: blocks the human JMJD2A Tudor domain | O75164 | AlphaScreen JMJD2A-Tudor / H3K4me3 peptide binding | Potency, µM (top dose mostly 114 µM), most hits filed as inhibitors | 4.4% of 390,000 active; further: nearly all actives have a fitted effect of over 50% in size
PLK1 PBD block: PLK1 (human) polo-box domain binding inhibition | Plk1 PBD binding of FITC phosphopeptide, fluorescence polarization | AID 720504 | Potency, µM, usual class: inhibitors | 2.8% of 360,000 active; further: series mostly up to about 57 µM; nearly all actives have a fitted effect of over 65% in size
Numbers stand for hits; ! = not active in a repeat; [ ] = another dose, or the depositor's remark. Sampled rows, rich in hits. Any-hit rate of the full collection: about 7%. Unless noted, the call rests on the fitted dose curve; in most records, active means well fitted curve in the direction sought with a large enough effect; inconclusive means small, poorly fitted or top-dose-only effect, or another doubt; inactive means no such curve, though single readings can be large; an effect the other way counts as inactive or inconclusive.

Screening COCC(=O)Nc1cc([N+](=O)[O-])ccc1C returned GCN5L2 inh inactive, HP1b chromo inh inactive, PI5P4Ka inh inactive, BAZ2B inh inactive, JMJD2A Tudor inh inactive[11.4 µM] and PLK1 PBD block 12µM.
N#Cc1ccc(C(=O)Nc2cc(S(=O)(=O)Nc3ccc(Cl)cc3)ccc2N2CCCCC2)cc1 was read as GCN5L2 inh inactive, HP1b chromo inh inconclusive, PI5P4Ka inh inconclusive, BAZ2B inh inactive, JMJD2A Tudor inh inconclusive and PLK1 PBD block 6µM.
Screening COCCCNCCCOc1ccc(Cl)cc1C(C)(C)C returned GCN5L2 inh inactive, HP1b chromo inh inactive, PI5P4Ka inh inactive, BAZ2B inh inactive, JMJD2A Tudor inh 28µM and PLK1 PBD block inactive.
Screening CO/N=C/C(=N\Nc1ccc(C)cc1)C(=O)c1ccc(OC)cc1 returned GCN5L2 inh inactive, HP1b chromo inh inactive, PI5P4Ka inh inactive, BAZ2B inh inactive, JMJD2A Tudor inh inactive and PLK1 PBD block inactive.
`Cc1ccccc1S(=O)(=O)N1CCN(S(=O)(=O)c2ccc3c(c2)OCCO3)CC1` gave JMJD2A Tudor inh inactive.
CCOCCCn1c(=S)[nH]c2cc(C(=O)N3CCN(C4CCCCC4)CC3)ccc2c1=O was read as GCN5L2 inh inactive, HP1b chromo inh inactive, PI5P4Ka inh inactive, BAZ2B inh inactive, JMJD2A Tudor inh inactive and PLK1 PBD block inactive.
For COCCN(C(=O)COC(=O)CNC(=O)c1cccs1)c1c(N)n(Cc2ccccc2)c(=O)[nH]c1=O the results were GCN5L2 inh inactive, HP1b chromo inh inactive, PI5P4Ka inh inactive, BAZ2B inh inactive, JMJD2A Tudor inh inactive and PLK1 PBD block inactive.
`COc1cccc(-c2ccc3c(c2)O[C@H](CN(C)C(=O)c2ccccc2F)[C@H](C)CN([C@H](C)CO)S3(=O)=O)c1` gave PI5P4Ka inh inactive and PLK1 PBD block inactive.
`c1coc(CNC2CCCCC2)c1` gave GCN5L2 inh inactive, HP1b chromo inh inactive, PI5P4Ka inh inactive, BAZ2B inh inconclusive, JMJD2A Tudor inh 7.1µM and PLK1 PBD block inactive.
CCN(Cc1ccccc1)C(=O)C1CCN(CC2CC=CCC2)CC1 (centres undefined) was read as GCN5L2 inh inactive, HP1b chromo inh inconclusive, PI5P4Ka inh inactive, BAZ2B inh inconclusive, JMJD2A Tudor inh 3.2µM and PLK1 PBD block inactive.
For COC(=O)[C@H](C)NC(=O)NCCC1=CCCCC1 the results were GCN5L2 inh inactive, HP1b chromo inh inactive, PI5P4Ka inh inactive, BAZ2B inh inactive, JMJD2A Tudor inh 71µM and PLK1 PBD block 30µM.
COC(=O)c1ccc(NC(=O)c2c(NCc3cccc(F)c3)sc3c2CCCC3)cc1 was read as GCN5L2 inh inactive, HP1b chromo inh inactive, BAZ2B inh inactive and JMJD2A Tudor inh inconclusive.
Screening COc1cccc(/C=N/NC(=O)c2ccc(=O)n(C)c2)c1O returned GCN5L2 inh inactive, HP1b chromo inh inactive, PI5P4Ka inh inactive, BAZ2B inh inconclusive, JMJD2A Tudor inh 56.2µM and PLK1 PBD block inactive.
For Cc1cccc(OCc2nnc(SCCC(=O)O)n2-c2ccccc2)c1 the results were GCN5L2 inh inconclusive, HP1b chromo inh inactive, PI5P4Ka inh inactive, BAZ2B inh 79.4µM, JMJD2A Tudor inh inactive and PLK1 PBD block inactive.
For CC(=O)c1ccc(N=Nc2ccc(C)cc2)cc1 the results were GCN5L2 inh inactive, HP1b chromo inh inconclusive, PI5P4Ka inh inactive, BAZ2B inh 7.9µM, JMJD2A Tudor inh 7.9µM and PLK1 PBD block inactive.
Screening CC(c1nc2ccccc2c(=O)[nH]1)N1CCN(C)CC1 (centres undefined) returned GCN5L2 inh inactive, HP1b chromo inh inconclusive, PI5P4Ka inh inactive, BAZ2B inh inactive, JMJD2A Tudor inh 71µM and PLK1 PBD block inconclusive.
CNC(=S)N/N=C/c1ccc(-c2cccc(C(=O)O)c2)o1 was read as GCN5L2 inh inactive, HP1b chromo inh inactive, PI5P4Ka inh inconclusive, BAZ2B inh inactive, JMJD2A Tudor inh inactive and PLK1 PBD block inactive.
`C#CC[N+](C)(C)CCCCCCCCC` gave GCN5L2 inh inactive, HP1b chromo inh inactive, PI5P4Ka inh inactive, BAZ2B inh inactive, JMJD2A Tudor inh inactive and PLK1 PBD block 38µM.
`CCOC(=O)C(C#N)C(=N)C1C(=O)OC2CCCCC21` (centres undefined) gave PI5P4Ka inh inactive and PLK1 PBD block inactive.
Screening CSc1ncc(C(=O)Nc2cccc(C)c2C)c(C)n1 returned GCN5L2 inh inactive, HP1b chromo inh inactive, PI5P4Ka inh inactive, BAZ2B inh inactive, JMJD2A Tudor inh inactive and PLK1 PBD block inactive.
`CC(=O)Nc1ccc(Nc2c3c4c(cccc4n(C)c2=O)C(=O)c2ccccc2-3)cc1` gave GCN5L2 inh inactive, HP1b chromo inh inactive, PI5P4Ka inh inactive, BAZ2B inh inconclusive, JMJD2A Tudor inh inconclusive and PLK1 PBD block 6.7µM.
C#CCOCCOCCOCCNc1nc(N2CCN(C(=O)[C@H](CCC(=O)O)n3cc(CN)nn3)CC2)nc(N2CCN(C(=O)[C@H](CCCCN)n3cc([C@@H](N)CC(N)=O)nn3)CC2)n1 was read as GCN5L2 inh inactive, HP1b chromo inh inactive, PI5P4Ka inh inactive, JMJD2A Tudor inh 56µM and PLK1 PBD block inactive.
`CCCCNCCOCCOc1ccc(C)cc1Br` gave GCN5L2 inh inactive, HP1b chromo inh inactive, PI5P4Ka inh inactive, BAZ2B inh inconclusive, JMJD2A Tudor inh 3.5µM and PLK1 PBD block inactive.
For CC(=O)N1CCc2cc(S(=O)(=O)CCC(=O)NCc3ccc(F)cc3)ccc21 the results were GCN5L2 inh inactive, HP1b chromo inh inactive, PI5P4Ka inh inactive, BAZ2B inh inactive, JMJD2A Tudor inh inactive and PLK1 PBD block inactive.
`CCn1c(/C=C/c2ccc(O)cc2)nc2ccccc2c1=O` gave GCN5L2 inh inactive, HP1b chromo inh inactive, PI5P4Ka inh inactive, BAZ2B inh inactive, JMJD2A Tudor inh inactive and PLK1 PBD block inactive.
COc1ccc2nc(N(CCN(C)C)C(=O)c3ccc4ncsc4c3)sc2c1 was read as PI5P4Ka inh inactive and PLK1 PBD block inactive.
